# PubChem BioAssay (NCATS)
# Where “and” joins values, the source holds several entries; their conditions need not be identical. Identical values can stand only once. Records with an inconclusive call do not appear. Where a call stands in place of a potency, no number is given. A structure can be active in one record and inactive in another. Calls of active or inactive are those of the source. Unless noted, calls come from the whole dose curve; as a rule, active = well fitted curve in the direction sought with a large enough effect; inconclusive = small, poorly fitted or top-dose-only effect, or another doubt; inactive = no such curve, though single readings can be large; an effect the other way counts as inactive or inconclusive.
# Tests used:
# [1] = Primary qHTS for small molecule stabilizers of the endoplasmic reticulum resident proteome: Secreted ER Calcium Modulated Protein (SERCaMP) assay (AID 1508630)
# In short: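 GLuc-SERCaMP-expressing SH-SY5Y cells, pretreated 16 h with compound, are challenged with thapsigargin to empty ER calcium stores; after 4 h, coelenterazine is added directly to the medium and luminescence is imaged.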
# [2] = Cytotoxicity counterscreen for inhibitors of SARS-CoV-2 cell entry (AID 1645845; calls by dose curve; note: nearly all actives have a fitted effect of over 50% in size)
# In short: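 48 h compound treatment (after 1 h preincubation), HEK293-ACE2 cells, 37 C/5% CO2; ATP luminescence endpoint; normalized to cell wells and media blanks.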
# [3] = target: Cytochrome P450 2C9 (Homo sapiens) (UniProt P11712); assay: Cytochrome P450 family 2 subfamily C member 9 (CYP2C9) small molecule antagonists: luciferase biochemical (cell-free) qHTS assay (AID 1645842; active = well fitted curve in the direction sought with a large enough effect in the repeat runs; an effect the other way counts as inactive or inconclusive; note: nearly all actives have a fitted effect of over 55% in size; note: potency is the fitted concentration of half-maximal effect)
# In short: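 Luminescence, after 20 min with luciferin detection reagent, reflected CYP2C9 turnover during a 1 h NADPH-driven reaction at 37C. Enzyme-substrate mix contained 0.4% bovine serum albumin and was preincubated with compound 10 min at room temperature.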
# [4] = Primary qHTS for inhibitors of nuclear receptor binding SET domain protein 2 (NSD2) in an isogenic RCH-ACV NSD2 p.E1099K mutant (9B) (AID 1645876); note: nearly all actives have a fitted effect of over 70% in size; note: potency is the fitted concentration of half-maximal effect
# [5] = Primary qHTS for inhibitors of nuclear receptor binding SET domain protein 2 (NSD2) in an RCH-ACV wild type WT cells (2C) (AID 1645877); note: nearly all actives have a fitted effect of over 70% in size; note: potency is the fitted concentration of half-maximal effect
# [6] = A High-Content qHTS Against Drug Library for the Identification of Small Molecules that Inhibit DYT1 Early Onset Primary Dystonia-Associated Cell Pathology (AID 1645839; calls by dose curve)
# In short: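 In this high-content image screen, delE TorsinA mislocalization in inducible Flp-In 293 cells is scored as %pathology, with cell count serving as the counterscreen. Compound exposure lasts 48 h under tetracycline induction in reduced-serum medium.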
# [7] = target: Cytochrome P450 2D6 (Homo sapiens) (UniProt P10635); assay: Cytochrome P450 family 2 subfamily D member 6 (CYP2D6) small molecule antagonists: luciferase biochemical (cell-free) qHTS assay (AID 1645840; active = well fitted curve in the direction sought with a large enough effect in the repeat runs; an effect the other way counts as inactive or inconclusive; note: nearly all actives have a fitted effect of over 55% in size; note: potency is the fitted concentration of half-maximal effect)
# In short: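 P450-Glo luminescent screen: recombinant CYP2D6 enzyme–proluciferin substrate mix preincubated with compound 10 min at room temperature, then NADPH regeneration added for 1 h at room temperature. Detection reagent added for 20 min; luciferin light read as relative luminescence units.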
# [8] = Primary qHTS to identify inhibitors of SARS-CoV-2 cell entry (AID 1645846; calls by dose curve; note: nearly all actives have a fitted effect of over 45% in size); conditions: activity change, negative = inhibition: at 57.1 µM (top of the series) unless noted
# In short: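 HEK293 cells stably expressing human ACE2, pre-treated 1 h with compound, then infected with MLV particles pseudotyped with Wuhan-Hu-1 spike (C-terminal 19-aa truncation). Luciferase luminescence after 48 h at 37 °C, normalised to spike PP and bald PP.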
# Papain (Carica papaya) = Papain (Carica papaya) (UniProt P00784); assay: Primary qHTS assay for inhibitors of the protease papain (AID 1645873);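 note: papain turnover of Z-FR-AMC read as the AMC fluorescence gain over 10 min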
# [9] = target: Cytochrome P450 3A4 (Homo sapiens) (UniProt P08684); assay: Cytochrome P450 family 3 subfamily A member 4 (CYP3A4) small molecule antagonists: luciferase qHTS assay (AID 1645841; active = well fitted curve in the direction sought with a large enough effect in the repeat runs; an effect the other way counts as inactive or inconclusive; note: nearly all actives have a fitted effect of over 45% in size)
# In short: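 Luminescent CYP3A4 activity readout: compounds plus enzyme-substrate mix 10 min at room temperature, reaction started with NADPH regenerating system for 1 h, stopped with detection reagent, read after 20 min. Ketoconazole served as control.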
# [10] = target: Rap guanine nucleotide exchange factor 3 (Homo sapiens) (UniProt O95398); assay: Confirmatory qHTS for antagonist of cAMP-regulated guanine nucleotide exchange factor 3 (EPAC1) (AID 1645880); note: nearly all actives have a fitted effect of over 55% in size
# In short: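 Nucleotide exchange uses 100 nM EPAC1, 250 nM RAP1B-BODIPY-GDP and 50 uM GDP, with compounds in a concentration-titration series. After 5 min at room temperature, fluorescence (480 nm ex/540 nm em) is read every 5 min for 30 min. Data are normalized to control ATA and DMSO.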
# [11] = target: Rap guanine nucleotide exchange factor 3 (Homo sapiens) (UniProt O95398); assay: Confirmatory qHTS for agonist of cAMP-regulated guanine nucleotide exchange factor 3 (EPAC1) (AID 1645881);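 note: EPAC1 catalysed release of BODIPY-GDP from Rap1B seen as fluorescence loss; nearly all actives have a fitted effect of over 75% in size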
# [12] = target: Rap guanine nucleotide exchange factor 4 (Homo sapiens) (UniProt Q8WZA2); assay: Confirmatory qHTS for agonist of cAMP-regulated guanine nucleotide exchange factor 4 (EPAC2) (AID 1645884);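 note: nucleotide exchange releases bodipy-GDP from Rap1 and this lowers its fluorescence; nearly all actives have a fitted effect of over 65% in size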
# [13] = target: Rap guanine nucleotide exchange factor 4 (Homo sapiens) (UniProt Q8WZA2); assay: Confirmatory qHTS for antagonist of cAMP-regulated guanine nucleotide exchange factor 4 (EPAC2) (AID 1645885); note: nearly all actives have a fitted effect of over 25% in size
# Chain of Cytochrome P450 2D6 (Homo sapiens) (P10635 whole entry, looked up): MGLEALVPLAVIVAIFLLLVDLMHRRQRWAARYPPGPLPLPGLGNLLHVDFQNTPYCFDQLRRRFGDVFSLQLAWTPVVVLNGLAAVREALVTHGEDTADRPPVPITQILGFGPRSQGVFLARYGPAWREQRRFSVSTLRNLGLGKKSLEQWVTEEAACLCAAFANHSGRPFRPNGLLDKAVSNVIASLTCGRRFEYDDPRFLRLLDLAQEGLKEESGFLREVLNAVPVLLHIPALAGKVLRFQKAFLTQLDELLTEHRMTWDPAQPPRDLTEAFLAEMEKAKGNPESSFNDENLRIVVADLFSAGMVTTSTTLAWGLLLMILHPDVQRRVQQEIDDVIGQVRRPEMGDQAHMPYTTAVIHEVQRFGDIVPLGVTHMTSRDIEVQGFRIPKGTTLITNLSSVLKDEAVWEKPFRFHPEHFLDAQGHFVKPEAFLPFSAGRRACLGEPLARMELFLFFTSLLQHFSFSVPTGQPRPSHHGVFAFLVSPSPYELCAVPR
# Chain of Papain (Carica papaya) (P00784 whole entry, looked up): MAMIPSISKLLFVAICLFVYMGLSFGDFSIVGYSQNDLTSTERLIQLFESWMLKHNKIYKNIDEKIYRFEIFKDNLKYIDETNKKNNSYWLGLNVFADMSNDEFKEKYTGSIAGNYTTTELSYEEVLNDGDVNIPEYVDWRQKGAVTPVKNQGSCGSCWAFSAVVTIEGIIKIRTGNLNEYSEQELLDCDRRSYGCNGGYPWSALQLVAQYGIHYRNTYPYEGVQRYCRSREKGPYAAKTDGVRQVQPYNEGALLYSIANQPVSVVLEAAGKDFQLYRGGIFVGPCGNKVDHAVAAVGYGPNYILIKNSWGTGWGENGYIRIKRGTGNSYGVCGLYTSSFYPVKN
# Chain of Cytochrome P450 2C9 (Homo sapiens) (P11712 whole entry, looked up): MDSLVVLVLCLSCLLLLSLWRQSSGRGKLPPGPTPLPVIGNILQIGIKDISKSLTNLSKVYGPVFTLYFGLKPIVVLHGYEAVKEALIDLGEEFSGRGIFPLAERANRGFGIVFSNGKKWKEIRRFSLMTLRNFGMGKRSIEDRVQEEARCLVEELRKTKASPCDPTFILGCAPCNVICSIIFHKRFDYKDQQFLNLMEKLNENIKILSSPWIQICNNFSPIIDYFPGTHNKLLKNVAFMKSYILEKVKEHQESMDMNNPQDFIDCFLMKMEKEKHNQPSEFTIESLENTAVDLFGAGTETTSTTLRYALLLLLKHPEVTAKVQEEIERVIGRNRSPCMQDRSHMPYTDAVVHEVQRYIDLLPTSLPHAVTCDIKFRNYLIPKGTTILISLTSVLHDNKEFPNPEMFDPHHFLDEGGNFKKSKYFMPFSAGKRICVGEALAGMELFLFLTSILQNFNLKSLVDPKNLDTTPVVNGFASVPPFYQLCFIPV
# Chain of Rap guanine nucleotide exchange factor 3 (Homo sapiens) (O95398 whole entry, looked up): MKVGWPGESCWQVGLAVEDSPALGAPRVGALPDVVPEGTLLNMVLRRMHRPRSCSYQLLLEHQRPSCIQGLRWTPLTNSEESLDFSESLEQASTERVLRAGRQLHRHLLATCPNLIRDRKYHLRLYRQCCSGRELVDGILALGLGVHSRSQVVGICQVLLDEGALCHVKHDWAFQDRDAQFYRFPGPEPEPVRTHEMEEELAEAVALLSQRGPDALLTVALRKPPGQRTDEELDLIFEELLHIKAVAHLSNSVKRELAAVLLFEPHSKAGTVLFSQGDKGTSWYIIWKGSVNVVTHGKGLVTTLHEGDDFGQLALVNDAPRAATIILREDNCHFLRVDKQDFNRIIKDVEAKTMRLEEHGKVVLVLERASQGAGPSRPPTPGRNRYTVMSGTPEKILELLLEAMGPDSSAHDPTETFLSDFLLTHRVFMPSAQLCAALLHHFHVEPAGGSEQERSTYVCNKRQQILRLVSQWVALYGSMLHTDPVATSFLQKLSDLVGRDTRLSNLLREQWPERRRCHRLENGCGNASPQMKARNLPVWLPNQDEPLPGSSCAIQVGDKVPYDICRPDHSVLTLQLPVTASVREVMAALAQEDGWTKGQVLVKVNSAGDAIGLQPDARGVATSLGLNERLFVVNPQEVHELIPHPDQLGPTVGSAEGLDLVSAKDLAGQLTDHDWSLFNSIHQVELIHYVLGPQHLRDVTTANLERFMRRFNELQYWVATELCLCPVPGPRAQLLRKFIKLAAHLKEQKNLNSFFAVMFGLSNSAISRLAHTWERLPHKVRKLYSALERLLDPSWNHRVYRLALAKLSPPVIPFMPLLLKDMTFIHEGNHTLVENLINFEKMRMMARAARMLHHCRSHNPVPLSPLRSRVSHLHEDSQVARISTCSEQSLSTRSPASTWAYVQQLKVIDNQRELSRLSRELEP
# Chain of Rap guanine nucleotide exchange factor 4 (Homo sapiens) (Q8WZA2 whole entry, looked up): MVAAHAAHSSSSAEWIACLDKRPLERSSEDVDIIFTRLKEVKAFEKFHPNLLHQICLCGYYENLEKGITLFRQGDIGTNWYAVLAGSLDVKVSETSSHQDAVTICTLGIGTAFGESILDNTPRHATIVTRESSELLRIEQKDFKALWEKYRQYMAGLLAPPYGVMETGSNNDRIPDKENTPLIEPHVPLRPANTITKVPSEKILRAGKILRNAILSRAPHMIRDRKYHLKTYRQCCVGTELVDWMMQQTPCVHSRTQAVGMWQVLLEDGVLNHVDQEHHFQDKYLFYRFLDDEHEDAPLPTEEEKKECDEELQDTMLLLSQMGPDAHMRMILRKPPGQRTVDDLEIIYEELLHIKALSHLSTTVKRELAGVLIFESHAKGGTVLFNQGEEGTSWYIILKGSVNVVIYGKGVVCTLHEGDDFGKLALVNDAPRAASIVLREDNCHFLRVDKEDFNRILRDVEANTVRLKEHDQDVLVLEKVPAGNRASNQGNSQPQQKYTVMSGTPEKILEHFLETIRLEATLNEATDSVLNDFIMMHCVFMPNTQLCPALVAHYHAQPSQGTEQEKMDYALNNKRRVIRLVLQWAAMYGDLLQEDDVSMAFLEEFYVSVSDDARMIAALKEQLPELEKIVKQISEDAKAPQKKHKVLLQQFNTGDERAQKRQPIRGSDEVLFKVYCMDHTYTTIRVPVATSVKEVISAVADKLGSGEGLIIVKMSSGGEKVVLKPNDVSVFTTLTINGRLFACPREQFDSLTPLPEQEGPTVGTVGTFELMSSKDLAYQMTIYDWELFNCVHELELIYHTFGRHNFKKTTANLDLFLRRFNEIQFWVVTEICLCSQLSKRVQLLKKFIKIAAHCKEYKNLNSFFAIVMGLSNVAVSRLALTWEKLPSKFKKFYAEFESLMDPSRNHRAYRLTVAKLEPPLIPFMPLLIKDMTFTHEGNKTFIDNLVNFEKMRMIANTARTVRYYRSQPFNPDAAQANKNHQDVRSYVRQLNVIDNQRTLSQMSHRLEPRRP
# Chain of Cytochrome P450 3A4 (Homo sapiens) (P08684 whole entry, looked up): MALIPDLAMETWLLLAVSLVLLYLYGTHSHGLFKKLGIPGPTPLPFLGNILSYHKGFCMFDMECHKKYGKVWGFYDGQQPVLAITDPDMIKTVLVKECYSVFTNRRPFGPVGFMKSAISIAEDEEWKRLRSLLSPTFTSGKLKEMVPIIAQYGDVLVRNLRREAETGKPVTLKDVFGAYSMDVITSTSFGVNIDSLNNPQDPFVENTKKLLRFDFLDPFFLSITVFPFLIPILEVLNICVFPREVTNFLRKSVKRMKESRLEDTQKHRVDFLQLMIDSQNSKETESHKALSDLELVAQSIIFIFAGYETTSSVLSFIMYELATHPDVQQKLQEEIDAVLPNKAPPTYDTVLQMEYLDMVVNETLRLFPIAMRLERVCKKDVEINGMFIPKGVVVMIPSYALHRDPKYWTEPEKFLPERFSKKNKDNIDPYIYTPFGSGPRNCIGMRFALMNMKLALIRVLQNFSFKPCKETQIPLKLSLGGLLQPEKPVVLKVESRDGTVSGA
compound,measurement,setting,value
COC1(CS(=O)c2ccccc2)CCN(CCc2c[nH]c3ccc(F)cc23)CC1 (centres undefined),outcome,[1],inactive
same,Potency,[2],inactive
Cc1ccc(-c2nc3ccc(C)cn3c2CC(=O)N(C)C)cc1,outcome,[1],inactive
same,Potency,[3],inactive
same,Potency,[4],inactive
same,Potency,[5],inactive
N[C@@H](Cc1ccc(Oc2cc(I)c(O)c(I)c2)c(I)c1)C(=O)O,Potency,[6],inactive
same,Potency,[7],19.5 µM (active)
same,Potency,[3],3.89 µM (active)
same,Potency,[4],inactive
same,Potency,[5],inactive
C=C(C)[C@H]1Cc2c(ccc3c2O[C@@H]2COc4cc(OC)c(OC)cc4[C@@H]2C3=O)O1,Potency,[7],inactive
same,Potency,[3],6.17 µM (active)
same,"activity change, negative = inhibition",[8],-94.7%
same,Potency,Papain (Carica papaya),inactive
same,Potency,[4],0.188 µM (active)
same,Potency,[5],0.15 µM (active)
CN(C)CCN(C)CCc1ccc(Cl)c(Cl)c1,outcome,[1],inactive
same,Potency,[2],inactive
same,Potency,[4],inactive
same,Potency,[5],inactive
O=[N+]([O-])c1cc([As](=O)(O)O)ccc1O,Potency,[7],inactive
same,outcome,[9],inactive
same,Potency,[3],inactive
same,Potency,[2],inactive
same,"activity change, negative = inhibition",[8],-27.8%
same,Potency,[4],inactive
O=P1(NCCCl)OCCCN1CCCl (centres undefined),Potency,[6],inactive
same,Potency,[2],inactive
same,Potency,[8],inactive
same,"activity change, negative = inhibition",[8],-11%
same,Potency,[4],inactive
same,Potency,[5],inactive
CC(=O)[C@H]1CC[C@H]2[C@@H]3CC[C@H]4C[C@H](O)CC[C@]4(C)[C@H]3C(=O)C[C@]12C,outcome,[1],inactive
same,Potency,[5],inactive
Cc1cccc(C)c1NC(=O)CN1CCCC1=O,Potency,[7],inactive
same,Potency,[3],inactive
same,Potency,[2],inactive
same,"activity change, negative = inhibition",[8],-12.8%
same,Potency,Papain (Carica papaya),inactive
same,Potency,[4],inactive
same,Potency,[5],inactive
Cc1ncc(CNC(=O)N(CCCl)N=O)c(N)n1,outcome,[1],inactive
same,Potency,[2],inactive
same,Potency,Papain (Carica papaya),inactive
same,Potency,[4],inactive
same,Potency,[5],inactive
CC(CCc1ccccc1)NC(C)C(O)c1ccc(O)cc1 (centres undefined),Potency,[7],0.195 µM (active)
same,Potency,[3],inactive
same,Potency,[2],inactive
same,Potency,Papain (Carica papaya),inactive
same,Potency,[4],inactive
same,Potency,[5],inactive
CC(C)NCC(O)c1ccccc1Cl (centres undefined),Potency,[6],inactive
same,Potency,[7],11 µM (active)
same,Potency,[3],inactive
same,Potency,[2],inactive
same,Potency,[8],inactive
same,Potency,[4],inactive
same,Potency,[5],inactive
C#CCOC(C(=O)OCCN(C)C)(c1ccccc1)c1ccccc1,Potency,[6],inactive
same,Potency,[7],1.55 µM (active)
same,Potency,[3],0.776 µM (active)
same,Potency,[4],inactive
same,Potency,[5],inactive
N#CC(C#N)=Cc1ccc(O)c(O)c1,Potency,[6],inactive
same,Potency,[3],inactive
same,Potency,Papain (Carica papaya),inactive
same,Potency,[4],9.44 µM (active)
same,Potency,[5],10.6 µM (active)
NN=C(N)N,Potency,[6],inactive
same,Potency,[7],inactive
same,Potency,[3],inactive
same,Potency,[2],inactive
same,"activity change, negative = inhibition",[8],4.5%
same,Potency,Papain (Carica papaya),inactive
same,Potency,[4],inactive
same,Potency,[5],inactive
CC(C)=CC1C(C(=O)OCc2cccc(Oc3ccccc3)c2)C1(C)C (centres undefined),Potency,[6],inactive
same,Potency,[3],3.89 µM (active)
same,Potency,[2],inactive
same,Potency,[4],inactive
same,Potency,[5],inactive
same,Potency,[10],inactive
same,outcome,[11],inactive
same,outcome,[12],inactive
same,Potency,[13],inactive
CCOC(=O)C1(c2ccccc2)CCN(CCC(C#N)(c2ccccc2)c2ccccc2)CC1,Potency,[6],inactive
same,Potency,[7],1.74 µM (active)
same,Potency,[3],1.55 µM (active)
same,Potency,[4],5.96 µM (active)
same,Potency,[5],5.96 µM (active)
CCN(CC)CCN1C(=O)CN=C(c2ccccc2F)c2cc(Cl)ccc21,Potency,[6],inactive
same,Potency,[7],13.8 µM (active)
same,Potency,[3],inactive
same,Potency,[4],inactive
O=c1[nH]c2ccccc2n1C1CCN(CCCC(c2ccc(F)cc2)c2ccc(F)cc2)CC1,outcome,[1],inactive
same,Potency,Papain (Carica papaya),inactive
same,Potency,[4],23.7 µM (active) and 5.78 µM (active)
same,Potency,[5],16.8 µM (active) and 5.78 µM (active)
same,Potency,[10],inactive
same,outcome,[11],inactive
same,outcome,[12],inactive
NCCc1cc(O)c(O)cc1O,Potency,[7],inactive
same,Potency,[3],inactive
Cc1cc(SCc2sc(-c3ccc(C(F)(F)F)c(F)c3)nc2C)ccc1OCC(=O)O,outcome,[1],inactive
same,Potency,[2],inactive
same,Potency,[8],inactive
same,Potency,[4],inactive
same,Potency,[5],inactive
CC[N+](CC)(CC)CC,Potency,[6],inactive
same,Potency,[7],inactive
same,Potency,[3],inactive
same,Potency,[4],inactive
same,Potency,[5],inactive
Oc1ccccc1-c1ccccc1,Potency,[6],inactive
same,Potency,[7],inactive
same,Potency,[3],inactive
same,Potency,[2],inactive
same,Potency,[8],inactive
same,Potency,[4],inactive
same,Potency,[5],inactive
CC(=O)Nc1cc([As](=O)(O)O)ccc1O,Potency,[6],inactive
same,Potency,[7],inactive
same,Potency,[3],inactive
same,Potency,[2],inactive
same,"activity change, negative = inhibition",[8],-7.63%
same,Potency,[4],inactive
same,Potency,[5],inactive
CC[C@@H](CO)NC(=O)[C@@H]1C=C2c3cccc4c3c(cn4C)C[C@H]2N(C)C1,Potency,[6],inactive
same,Potency,[7],12.3 µM (active)
same,Potency,Papain (Carica papaya),inactive
Cn1cc(C2=C(c3cn(C4CCN(Cc5ccccn5)CC4)c4ccccc34)C(=O)NC2=O)c2ccccc21,Potency,[7],inactive
same,Potency,[3],3.09 µM (active)
same,Potency,[2],inactive
same,Potency,[4],inactive and 16.4 µM (active)
same,Potency,[5],inactive
CN1C[C@H](CNC(=O)OCc2ccccc2)C[C@@H]2c3cccc4c3c(cn4C)C[C@H]21,outcome,[9],inactive
C[C@H]1O[C@@H](O[C@H]2[C@@H](O)C[C@H](O[C@H]3[C@@H](O)C[C@H](O[C@H]4CC[C@@]5(C)[C@H](CC[C@@H]6[C@@H]5CC[C@]5(C)[C@@H](C7=CC(=O)OC7)CC[C@]65O)C4)O[C@@H]3C)O[C@@H]2C)C[C@H](O)[C@@H]1O,Potency,[10],inactive
